# DT40 TDP1 no CPT = qHTS for Inhibitors of human tyrosyl-DNA phosphodiesterase 1 (TDP1): qHTS in cells in absence of CPT; 420,000 tested, 15% active; DT40 Tdp1-/- hTDP1 cells, no CPT, ATP luminescence, 48 h; Potency, µM (highest dose often 46.2 µM), for inactives: at the top dose activity change, negative = growth inhibition, usual class: inhibitors; note: potency is the fitted concentration of half-maximal effect; % is set by controls: 0 for no effect and ±100 for the full control effect; nearly all actives have a fitted effect of over 55% in size
#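 Growth kinetics read by CellTiter-Glo luminescence after ≥48 hr at 37 °C. Cells: DT40 Tdp1-/- stably carrying human TDP1, 400 per well, compound exposure in the absence of CPT (DMSO vehicle).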
# ClpP mod = qHTS Assay for Activators of ClpP | ATP-dependent Clp protease proteolytic subunit (Bacillus subtilis (strain 168)), P80244 | purified B. subtilis ClpP, FRET peptide cleavage, 20 min | Potency, µM (top dose mostly 57.5 µM), inactives show top-dose activity change, negative = active | 340,000 tested, 1.9% active | AID 651965, 2013; active = well fitted falling curve with a large enough effect; inconclusive = small, poorly fitted or top-dose-only effect; inactive = no such curve, though single readings can be large or run the other way; note: potency is the fitted concentration of half-maximal effect; the source files actives as falling curves though it sought activators and does not explain the sign; nearly all actives have a fitted effect of over 65% in size
# Target sequence (P80244 whole entry, looked up): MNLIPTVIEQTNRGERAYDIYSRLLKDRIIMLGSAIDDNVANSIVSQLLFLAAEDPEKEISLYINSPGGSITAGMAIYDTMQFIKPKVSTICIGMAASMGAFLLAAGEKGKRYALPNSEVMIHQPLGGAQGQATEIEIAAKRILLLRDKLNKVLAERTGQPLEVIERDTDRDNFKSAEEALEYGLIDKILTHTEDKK
#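 Buffer: 100 mM Tris/HCl pH8, 100 mM KCl, 0.05% low protease BSA, 2.5% glycerol, 0.01% Tween-20. ClpP 10 microg/mL final; 20 min RT; delta FRET normalized to ADEP and DMSO controls.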
# D3 ag = agonists of human D3 dopamine receptor. P35462. D3R DiscoveRx beta-arrestin cells, luminescence, 90 min. max activation, %. 410,000 tested, 0.58% active. AID 652048; in the data active = max activation above about 30%; note: 0% is about no effect
#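 Agonist mode: compounds and dopamine controls were applied to plated cells for 90 min at 37 degrees C after an overnight attachment at 1500 cells/well. Luminescent read-out followed 30 - 60 minutes at room temperature with DiscoveRx detection reagent.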
# DT40 TDP1 CPT = growth inhibition of DT40 Tdp1-/-;hTDP1 cells with camptothecin (screen for TDP1 inhibitors); chicken DT40 Tdp1-/-;hTDP1 cells + 20 nM CPT, ATP luminescence, 48 h; 420,000 tested, 12% active; AID 686979; Potency, µM (top dose mostly 46.2 µM), without a hit: at the highest dose activity change, negative = growth inhibition, usual class: inhibitors; note: potency is the fitted concentration of half-maximal effect; % is set by controls: 0 for no effect and ±100 for the full control effect; nearly all actives have a fitted effect of over 55% in size
#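 Chicken DT40 Tdp1-/- cells complemented with human TDP1, 400 cells/well, exposed to compounds plus 20 nM camptothecin for at least 48 h at 37 C; viability read as ATP content by CellTiter-Glo luminescence.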
# DRD3 antagonist = antagonists of human D3 dopamine receptor | D3R cells, DiscoveRx beta-arrestin luminescence, antagonist mode; stronger effect = lower value | max response, negative = inhibition, % | 360,000 tested, 2.5% active | AID 652054; in the data active = max response below about -50%; inconclusive = no clear call, values can overlap the other calls; note: % is set by controls: 0 for no effect and ±100 for the full control effect
#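 Cells plated overnight at 1500 cells/well, then exposed to library compounds with dopamine controls for 90 minutes at 37 degrees C. DiscoveRx reagent added for 30–60 minutes at room temperature; luminescence read, quantitative HTS format.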
# IL-1B inflam inh = inhibitors of inflammasome signaling (IL-1 beta secretion); THP-1 LPS/ATP IL-1B secretion, AlphaLISA, 16 h; stronger effect = lower value; activity change, % at 57.5 µM; 360,000 tested, 4.7% active; in the data active = activity change below about -50%; inconclusive = mostly about -30% to -49%; note: % is set by controls: 0 for no effect and ±100 for the full control effect
#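 THP-1 cells pretreated 1 hr with compounds (up to 57.5 uM final), then stimulated with LPS (250 ng/mL final) plus ATP (1.25 mM final); secreted IL-1B measured by AlphaLISA after 16 hr, decreased signal indicating inhibition.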
# * hit, by the source's call; ? = inconclusive; . = not tested or not shown; [ ] = dose if it differs, or a comment. Compounds with a hit are over-represented: about 21% of the library has one in this group of screens. Unless noted, calls come from the whole dose curve; as a rule, active = well fitted inhibition curve with a large enough effect; inconclusive = small, poorly fitted or top-dose-only effect; inactive = flat fitted curve, though single readings scatter.
SMILES,DT40 TDP1 no CPT,ClpP mod,D3 ag,DT40 TDP1 CPT,DRD3 antagonist,IL-1B inflam inh
CC1Cc2ccccc2N1C(=O)C1CCCN(S(=O)(=O)c2cccc3nsnc23)C1 (stereo not drawn),15µM*,0%,-1,?,15,-13
CN(Cc1cnn(C)c1)C(=O)C1CCC(=O)N(Cc2ccc(Cl)cc2)C1 (stereo not drawn),-6%,-2%,0,-2%,-7,0
O=C(Nc1nc(-c2ccccn2)cs1)c1cc(Cl)ccc1[N+](=O)[O-],1.5µM*,.,-5,0.82µM*,-22,58
Cc1cccc(CNc2nc(-c3ccc(C(=O)N(C)C)cc3)nc3ccccc23)c1,2.9µM*,.,.,23µM*,.,.
CN1CCN(C(=O)Nc2cccc3ccccc23)CC1,-1%,16µM*,-2,1%,-13,-10
CN1CCN(c2ncnc3ccc(-c4cccnc4)cc23)CC1,?,.,.,16µM*,.,.
CCS(=O)(=O)c1nc(S(=O)(=O)c2ccc(Cl)cc2)c(N2CCC(O)CC2)s1,6%,0%,1,-18%,-6,-29
COc1ccccc1NC(=O)Nc1cccc(NC(C)=O)c1,2%,-4%,-4,-2%,-9,-24
CCc1cccc(NC(=O)CSc2nc3ccccc3nc2N2CCCCC2)c1,16µM*,?,2,12µM*,.,.
[NH-]c1ncnc2c1N=C[N+]2=CC=CCO,4.1µM*,-5%,-1,2.6µM*,8,10
CN(Cc1ccco1)c1ncnc2ccc(-c3ccccc3C(F)(F)F)cc12,23µM*,.,.,?,.,.
O=C1c2oc3ccccc3c(=O)c2C(c2cccc(O)c2)N1c1nncs1 (stereo not drawn),-4%,0%,-17,-12%,.,.
CCOc1ccc2oc(=O)cc(CN3CCN(C(=O)c4ccc(Cl)cc4)CC3)c2c1,21µM*,-26%,3,?,.,.
COc1ccc(-c2cc(C(=O)O)c3ccccc3n2)c(OC)c1,-12%,-13%,-10,-10%,-10,20
CN(C)c1ccc(N=Nc2ccnc3ccccc23)cc1,22µM*,0%,.,?,.,.
CC(C)Cc1[nH]c(=O)c(C#N)c2c1COC(C)(C)C2,0%,?,1,2%,5,-1
CS(=O)(=O)c1cccc(-c2nnc(NC(=O)c3ccc4c(c3)OCCO4)o2)c1,?,-3%,-8,?,.,.
COc1ccc(CCNCC(O)COc2cccc(C(C)=O)c2)cc1OC (stereo not drawn),?,.,-6,-13%,-7,-6
COc1cc(CN2CCC(n3nccc3NC(=O)c3ccccc3OC)CC2)ccc1F,?,1%,-1,?,3,0
CC(/C=C1\SC(=S)N(CC(=O)O)C1=O)=C\c1ccccc1,10%,0%,7,-13%,10,-10
c1ccc(-c2nn3c(Cn4nnc5ccccc54)nnc3s2)cc1,?,-8%,15,?,14,-24
CC(=O)c1cccc(-c2ccnc3c2CC(C(=O)NCc2ccco2)O3)c1 (stereo not drawn),0.82µM*,-1%,-21,0.82µM*,-70*,53
Cc1ccc(/C=C/C(=O)Nc2ccc(Oc3ccccc3)cc2)o1,?,-1%,4,?,11,-83*
CCN1C(=O)[C@H]2[C@@H](c3ccc(-c4cccc(Cl)c4)c(OC)c3)N3CCC[C@@]3(C(=O)OC)[C@H]2C1=O,9.2µM*,4%,0,13µM*,1,-51*
CC(=O)[C@@H]1[C@@H](C(=O)c2ccc(F)cc2)[C@]2(C(=O)Nc3ccccc32)[C@H]2C=Cc3cc(F)ccc3N12,?,.,-5,?,-13,-74*
O=Cc1ccc(O)c(O)c1,-7%,-1%,1,-1%,?,-57*

# From PubChem BioAssay
